Experimental data: PubChem BioAssay (Tox21)
Records with an inconclusive call do not appear. Activity calls are given as the source filed them. Unless noted, the call rests on the fitted dose curve; in most records, active means well fitted curve in the direction sought with a large enough effect in the repeat runs; inconclusive means weak or mixed curves; inactive means no such curve, though single readings can be large; an effect the other way counts as inactive or inconclusive.

Tests used:
[1] = qHTS assay to identify small molecule agonists of the hypoxia (HIF-1) signaling pathway - cell viability counter screen (AID 1224844; calls by dose curve; further: nearly all actives have a fitted effect of over 50% in size); settings: HRE-bla ME-180 viability, CellTiter-Glo luminescence, 17 h; series mostly up to 76.8 µM
Method in brief: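 Luminescent ATP content (CellTiter-Glo, 30 min, room temperature) served as the viability measure in HRE-bla ME-180 cells exposed to compounds for 17 hrs in low-serum medium (0.5% dialyzed FBS).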

[2] = qHTS assay to identify small molecule agonists of the hypoxia (HIF-1) signaling pathway (AID 1224846; active means well fitted activation curve with a large enough effect in the signal ratio in the repeat runs, not every such curve was filed as active; the % refers to the signal ratio); settings: HRE-bla ME-180 cells, beta-lactamase ratio, 17 h; series mostly up to 76.8 µM
Method in brief: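 Measured by blue/green FRET after loading CCF4-AM: beta-lactamase expressed from a hypoxia response element in ME-180 cells. Test agents were delivered in DMSO and left 17 hrs; cells had been plated 5 hrs earlier in low-serum (0.5% dialyzed FBS) medium.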

[3] = qHTS RealTime-Glo MT Cell Viability Assay in HepG2 cells - 24 hour (AID 1224867); settings: RealTime-Glo luminescence; series mostly up to 76.8 µM; further: nearly all actives have a fitted effect of over 50% in size
Method in brief: (§1)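 Real-time, nonlytic viability: 600 HepG2 cells/well mixed with NanoLuc enzyme plus prosubstrate; 5 h settle, compound (DMSO) added by pintool; luminescence monitored over 40 h at 37 C.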

[4] = qHTS RealTime-Glo MT Cell Viability Assay in HEK293 cells - 32 hour (AID 1224868); settings: RealTime-Glo luminescence; series mostly up to 76.8 µM; further: top concentration of the series differs between compounds; nearly all actives have a fitted effect of over 50% in size
Method in brief: (§2)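 Cells + reagent dispensed (600 cells/well, HEK293) → 5 h at 37 C/5% CO2 → 23 nL compound in DMSO pinned → 40 h at 37 C → luminescence read at 0, 8, 16, 24, 32, 40 h.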

[5] = A CellTox Green Cytotoxicity Assay to monitor cytotoxicity in HEK293 cells - 0 hour (AID 1224869); settings: CellTox Green fluorescence; series mostly up to 76.8 µM; further: nearly all actives have a fitted effect of over 50% in size
Method in brief: (§3)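 Each value comes from one timepoint of a single continuous run in which HEK293 cells with CellTox Green were exposed to compound for up to 40 h at 37 C, dye fluorescence rising with cell death.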

[6] = qHTS RealTime-Glo MT Cell Viability Assay in HepG2 cells - 40 hour (AID 1224870); settings: RealTime-Glo luminescence; series mostly up to 76.8 µM; further: nearly all actives have a fitted effect of over 50% in size; further: potency means the concentration at half of the fitted maximal effect
Method in brief: (§4)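 Real-time viability: cells seeded at 600 per well together with NanoLuc and cell-permeant prosubstrate, compounds added after 5 h incubation. Luminescence tracked at 0, 8, 16, 24, 32 and 40 h of exposure.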

[7] = A CellTox Green Cytotoxicity Assay to monitor cytotoxicity in HEK293 cells - 40 hour (AID 1224871); settings: CellTox Green fluorescence; series mostly up to 76.8 µM; further: nearly all actives have a fitted effect of over 45% in size; further: potency means the concentration at half of the fitted maximal effect
Method in brief: as §3

[8] = qHTS RealTime-Glo MT Cell Viability Assay in HEK293 cells - 16 hour (AID 1224872); settings: RealTime-Glo luminescence; series mostly up to 76.8 µM
Method in brief: as §2

[9] = qHTS RealTime-Glo MT Cell Viability Assay in HEK293 cells - 40 hour (AID 1224874); settings: RealTime-Glo luminescence; max response: stronger effect = lower value; further: nearly all actives have a fitted effect of over 50% in size
Method in brief: (§5)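 qHTS format; HEK293 cells with NanoLuc/prosubstrate reagent, 37 C/5% CO2 for 5 h pre-dosing; compounds 23 nL in DMSO; luminescence at each time point reflects viable cells.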

[10] = A CellTox Green Cytotoxicity Assay to monitor cytotoxicity in HEK293 cells - 24 hour (AID 1224875); settings: CellTox Green fluorescence, stronger effect = higher value; series mostly up to 76.8 µM; further: nearly all actives have a fitted effect of over 45% in size
Method in brief: as §3

[11] = A CellTox Green Cytotoxicity Assay to monitor cytotoxicity in HepG2 cells - 16 hour (AID 1224876); settings: CellTox Green fluorescence; series mostly up to 76.8 µM; further: nearly all actives have a fitted effect of over 45% in size
Method in brief: (§6)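 Continuous culture of HepG2 cells with a membrane-impermeant DNA dye; rising fluorescence marks dead cells. Compound exposure lasted up to 40 h at 37 C, with reads every 8 h from 0 h.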

[12] = qHTS RealTime-Glo MT Cell Viability Assay in HepG2 cells - 32 hour (AID 1224877); settings: RealTime-Glo luminescence; series mostly up to 76.8 µM; further: nearly all actives have a fitted effect of over 55% in size; further: potency means the concentration at half of the fitted maximal effect
Method in brief: as §1

[13] = A CellTox Green Cytotoxicity Assay to monitor cytotoxicity in HepG2 cells - 24 hour (AID 1224878); settings: CellTox Green fluorescence; series mostly up to 76.8 µM; further: nearly all actives have a fitted effect of over 45% in size
Method in brief: as §6

[14] = A CellTox Green Cytotoxicity Assay to monitor cytotoxicity in HepG2 cells - 40 hour (AID 1224879); settings: CellTox Green fluorescence; series mostly up to 76.8 µM; further: nearly all actives have a fitted effect of over 40% in size
Method in brief: as §6

[15] = qHTS RealTime-Glo MT Cell Viability Assay in HEK293 cells - 0 hour (AID 1224880); settings: RealTime-Glo luminescence; series mostly up to 76.8 µM
Method in brief: as §5

[16] = qHTS assay to identify small molecule agonists of H2AX (AID 1224845; active means well fitted activation curve with a large enough effect in the signal ratio in the repeat runs, not every such curve was filed as active; the % refers to the signal ratio); settings: CHO-K1 phospho-H2AX Ser139 HTRF, 3 h; series mostly up to 154 µM
Method in brief: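 Phospho-H2AX Ser139 measured by HTRF (ex 320 nm; em 665 and 620 nm) after 24 hr antibody incubation. Compounds, 15 concentrations, 0.76% DMSO, were applied to CHO-K1 cells for 3hr at 37C before lysis.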

[17] = qHTS assay to identify small molecule agonists of H2AX - cell viability counter screen (AID 1224847; calls by dose curve; further: top concentration of the series differs between compounds; nearly all actives have a fitted effect of over 30% in size); settings: CHO-K1 viability, CellTiter-Glo luminescence, 3 h; series mostly up to 154 µM
Method in brief: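 Compounds tested at 15 concentrations were incubated 3 hr at 37C with wild-type CHO-K1 cells; cellular ATP-based luminescence (CellTiter-Glo) indicated viability.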

[18] = qHTS RealTime-Glo MT Cell Viability Assay in HepG2 cells - 8 hour (AID 1224873); settings: RealTime-Glo luminescence; series mostly up to 76.8 µM; further: nearly all actives have a fitted effect of over 55% in size
Method in brief: as §4

[19] = qHTS assay to identify small molecule antagonists of the estrogen related receptor (ERR) signaling pathway from Tox21 library (AID 1224848); settings: ERR reporter cell line, luciferase antagonist mode, 18 h; series mostly up to 92.4 µM; further: nearly all actives have a fitted effect of over 50% in size
Method in brief: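 Reading was by luminescence 30 min after ONE-Glo addition. Before that, ERR cells at 2,000 per well had rested 6 h at 37 C/5% CO2 and then received pin-tooled compounds in DMSO for 18 h at 37 C.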

[20] = qHTS assay to identify small molecule agonists of the estrogen related receptor (ERR) signaling pathway from Tox21 library (AID 1224849; calls by dose curve; further: nearly all actives have a fitted effect of over 15% in size); settings: ERR reporter cell line, ONE-Glo luciferase, 18 h; series mostly up to 92.4 µM
Method in brief: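 We plated ERR reporter cells, waited 6 h, added compounds in DMSO by pin tool and incubated them 18 h at 37 C. ONE-Glo was then added and luminescence read after 30 min.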
On the % scale 0 is the no-effect control and ±100 the full control effect.

CCC(=O)OCc1ccccc1
inactive: Potency [1] | outcome [2] | outcome [3] | Potency [4] | outcome [5] | Potency [6] | Potency [7] | Potency [8] | max response [9] -6.18% | outcome [10] | outcome [11] | Potency [12] | outcome [13] | Potency [14] | Potency [15]

C[C@@H]1C[C@H]2[C@@H]3C[C@H](F)C4=CC(=O)C(Cl)=C[C@]4(C)[C@@]3(F)[C@@H](O)C[C@]2(C)[C@@]1(O)C(=O)CO
inactive: Potency [16] | outcome [2] | outcome [17] | outcome [3] | Potency [4] | outcome [5] | Potency [6] | Potency [7] | Potency [8] | outcome [18] | max response [9] -27.2% | outcome [10] | Potency [12] | outcome [13] | Potency [14] | Potency [15]

[K+]
inactive: Potency [1] | outcome [2] | outcome [17] | Potency [4] | outcome [5] | Potency [7] | Potency [8] | max response [9] 21.2% | outcome [10] | outcome [11] | outcome [13] | Potency [14]
active: Potency [6] 34.7 µM | Potency [12] 49 µM

CCN(C=O)CC
inactive: Potency [16] | outcome [2] | outcome [17] | Potency [4] | outcome [5] | Potency [6] | Potency [7] | outcome [18] | max response [9] 2.6% | outcome [10] | outcome [11] | outcome [13] | Potency [14] | Potency [15]

CC1=CCC(O)(C(C)C)CC1 (stereo unspecified)
inactive: Potency [1] | outcome [17] | Potency [4] | outcome [5] | Potency [6] | Potency [7] | Potency [8] | outcome [18] | max response [9] 2.79% | outcome [10] | outcome [11] | Potency [12] | outcome [13] | Potency [14] | Potency [15]

COc1cc(C(=O)NCc2ccc(OCCN(C)C)cc2)cc(OC)c1OC
inactive: Potency [1] | outcome [17] | Potency [4] | outcome [5] | Potency [6] | Potency [7] | Potency [8] | outcome [18] | max response [9] -23.7% | outcome [10] | outcome [11] | Potency [12] | outcome [13] | Potency [15]

CCCO[Si](OCCC)(OCCC)OCCC
inactive: Potency [1] | outcome [2] | Potency [19] | outcome [20] | outcome [3] | Potency [4] | outcome [5] | Potency [6] | Potency [7] | Potency [8] | outcome [18] | max response [9] 2.55% | outcome [10] | Potency [12] | outcome [13] | Potency [14] | Potency [15]

CN1[C@@H]2CC[C@H]1CC(OC(=O)C(O)c1ccccc1)C2 (stereo partly specified)
inactive: Potency [1] | outcome [17] | Potency [19] | outcome [20] | outcome [3] | Potency [4] | outcome [5] | Potency [7] | Potency [8] | outcome [18] | max response [9] 3.93% | outcome [10] | outcome [11] | Potency [12] | outcome [13] | Potency [14] | Potency [15]

CC1=NN(c2cccc(S(=O)(=O)O)c2)C(=O)C1
inactive: outcome [2] | outcome [17] | Potency [19] | outcome [20] | outcome [3] | Potency [4] | outcome [5] | Potency [6] | Potency [7] | max response [9] 2.46% | outcome [10] | outcome [11] | Potency [12] | outcome [13] | Potency [14] | Potency [15]

CCCCOCCOC(=O)COc1cc(Cl)c(Cl)cc1Cl
inactive: Potency [1] | outcome [2] | outcome [3] | Potency [4] | outcome [5] | Potency [6] | Potency [7] | Potency [8] | max response [9] 4.7% | outcome [10] | outcome [11] | Potency [12] | outcome [13] | Potency [14] | Potency [15]

C[N+]12CCC(CC1)C(OC(=O)C(O)(c1ccccc1)c1ccccc1)C2 (stereo unspecified)
inactive: Potency [16] | outcome [17] | Potency [19] | outcome [20] | outcome [3] | Potency [4] | outcome [5] | Potency [6] | Potency [7] | outcome [18] | max response [9] 4.99% | outcome [10] | outcome [11] | Potency [12] | outcome [13] | Potency [14] | Potency [15]

CN(C)[C@@H]1C(=O)C(C(=O)NCN2CCCC2)=C(O)[C@@]2(O)C(=O)C3=C(O)c4c(O)cccc4[C@@](C)(O)C3C[C@@H]12 (stereo partly specified)
inactive: Potency [1] | outcome [17] | outcome [3] | Potency [4] | outcome [5] | Potency [7] | Potency [8] | outcome [18] | max response [9] 7.86% | outcome [10] | outcome [11] | Potency [12] | outcome [13] | Potency [14] | Potency [15]

N[C@@H](CCC(=O)O)C(=O)O
inactive: Potency [1] | outcome [2] | outcome [17] | outcome [3] | Potency [4] | outcome [5] | Potency [6] | Potency [7] | Potency [8] | outcome [18] | max response [9] -0.971% | outcome [10] | outcome [11] | Potency [12] | outcome [13] | Potency [15]

O=C(c1ccccc1O)c1ccccc1O
inactive: Potency [1] | outcome [2] | outcome [17] | outcome [3] | outcome [5] | Potency [6] | outcome [18] | outcome [10] | outcome [11] | Potency [12] | outcome [13] | Potency [14] | Potency [15]
active: Potency [7] 48.5 µM

CCOc1c(N2CCOCC2)cnn(C)c1=O
inactive: Potency [16] | outcome [2] | outcome [17] | outcome [3] | Potency [4] | outcome [5] | Potency [6] | Potency [7] | Potency [8] | max response [9] 3.38% | outcome [10] | outcome [11] | Potency [12] | outcome [13] | Potency [14] | Potency [15]
